Screen size: about 360,000 compounds; about 16,000 (4.4%) were called active. Roughly 9% stayed inconclusive and do not appear here. Calls follow the shape of the dose curve; as a rule, active = well fitted inhibition curve with a large enough effect; inconclusive = small, poorly fitted or top-dose-only effect; inactive = no such curve, though single readings can be large or run the other way. Shown is part of a subset that was picked to be rich in actives.
The molecules below were run against Bromodomain adjacent to zinc finger domain protein 2B (Homo sapiens) (UniProt Q9UIF8) (assay: qHTS Assay for Inhibitors of BAZ2B). Settings: AlphaScreen BAZ2B-H3K14Ac peptide displacement; series mostly up to 114 µM; activity change, negative = inhibition: at the top concentration.
Method in brief: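 Inhibition is scored as reduced AlphaScreen emission. The BAZ2B/b-H3(5-23)K14Ac complex (50 nM each) in PBS pH 7.4, 0.01% Tween-20 meets compound (up to 110 uM) for 30 min at RT before bead addition.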
% is scaled to controls: 0 for no effect and ±100 for the full control effect; potency is read from the fitted curve at half-maximal effect.
Also: nearly all actives have a fitted effect of over 60% in size.

Chain of Bromodomain adjacent to zinc finger domain protein 2B (Homo sapiens) (Q9UIF8 whole entry, looked up, the tested form may be a part): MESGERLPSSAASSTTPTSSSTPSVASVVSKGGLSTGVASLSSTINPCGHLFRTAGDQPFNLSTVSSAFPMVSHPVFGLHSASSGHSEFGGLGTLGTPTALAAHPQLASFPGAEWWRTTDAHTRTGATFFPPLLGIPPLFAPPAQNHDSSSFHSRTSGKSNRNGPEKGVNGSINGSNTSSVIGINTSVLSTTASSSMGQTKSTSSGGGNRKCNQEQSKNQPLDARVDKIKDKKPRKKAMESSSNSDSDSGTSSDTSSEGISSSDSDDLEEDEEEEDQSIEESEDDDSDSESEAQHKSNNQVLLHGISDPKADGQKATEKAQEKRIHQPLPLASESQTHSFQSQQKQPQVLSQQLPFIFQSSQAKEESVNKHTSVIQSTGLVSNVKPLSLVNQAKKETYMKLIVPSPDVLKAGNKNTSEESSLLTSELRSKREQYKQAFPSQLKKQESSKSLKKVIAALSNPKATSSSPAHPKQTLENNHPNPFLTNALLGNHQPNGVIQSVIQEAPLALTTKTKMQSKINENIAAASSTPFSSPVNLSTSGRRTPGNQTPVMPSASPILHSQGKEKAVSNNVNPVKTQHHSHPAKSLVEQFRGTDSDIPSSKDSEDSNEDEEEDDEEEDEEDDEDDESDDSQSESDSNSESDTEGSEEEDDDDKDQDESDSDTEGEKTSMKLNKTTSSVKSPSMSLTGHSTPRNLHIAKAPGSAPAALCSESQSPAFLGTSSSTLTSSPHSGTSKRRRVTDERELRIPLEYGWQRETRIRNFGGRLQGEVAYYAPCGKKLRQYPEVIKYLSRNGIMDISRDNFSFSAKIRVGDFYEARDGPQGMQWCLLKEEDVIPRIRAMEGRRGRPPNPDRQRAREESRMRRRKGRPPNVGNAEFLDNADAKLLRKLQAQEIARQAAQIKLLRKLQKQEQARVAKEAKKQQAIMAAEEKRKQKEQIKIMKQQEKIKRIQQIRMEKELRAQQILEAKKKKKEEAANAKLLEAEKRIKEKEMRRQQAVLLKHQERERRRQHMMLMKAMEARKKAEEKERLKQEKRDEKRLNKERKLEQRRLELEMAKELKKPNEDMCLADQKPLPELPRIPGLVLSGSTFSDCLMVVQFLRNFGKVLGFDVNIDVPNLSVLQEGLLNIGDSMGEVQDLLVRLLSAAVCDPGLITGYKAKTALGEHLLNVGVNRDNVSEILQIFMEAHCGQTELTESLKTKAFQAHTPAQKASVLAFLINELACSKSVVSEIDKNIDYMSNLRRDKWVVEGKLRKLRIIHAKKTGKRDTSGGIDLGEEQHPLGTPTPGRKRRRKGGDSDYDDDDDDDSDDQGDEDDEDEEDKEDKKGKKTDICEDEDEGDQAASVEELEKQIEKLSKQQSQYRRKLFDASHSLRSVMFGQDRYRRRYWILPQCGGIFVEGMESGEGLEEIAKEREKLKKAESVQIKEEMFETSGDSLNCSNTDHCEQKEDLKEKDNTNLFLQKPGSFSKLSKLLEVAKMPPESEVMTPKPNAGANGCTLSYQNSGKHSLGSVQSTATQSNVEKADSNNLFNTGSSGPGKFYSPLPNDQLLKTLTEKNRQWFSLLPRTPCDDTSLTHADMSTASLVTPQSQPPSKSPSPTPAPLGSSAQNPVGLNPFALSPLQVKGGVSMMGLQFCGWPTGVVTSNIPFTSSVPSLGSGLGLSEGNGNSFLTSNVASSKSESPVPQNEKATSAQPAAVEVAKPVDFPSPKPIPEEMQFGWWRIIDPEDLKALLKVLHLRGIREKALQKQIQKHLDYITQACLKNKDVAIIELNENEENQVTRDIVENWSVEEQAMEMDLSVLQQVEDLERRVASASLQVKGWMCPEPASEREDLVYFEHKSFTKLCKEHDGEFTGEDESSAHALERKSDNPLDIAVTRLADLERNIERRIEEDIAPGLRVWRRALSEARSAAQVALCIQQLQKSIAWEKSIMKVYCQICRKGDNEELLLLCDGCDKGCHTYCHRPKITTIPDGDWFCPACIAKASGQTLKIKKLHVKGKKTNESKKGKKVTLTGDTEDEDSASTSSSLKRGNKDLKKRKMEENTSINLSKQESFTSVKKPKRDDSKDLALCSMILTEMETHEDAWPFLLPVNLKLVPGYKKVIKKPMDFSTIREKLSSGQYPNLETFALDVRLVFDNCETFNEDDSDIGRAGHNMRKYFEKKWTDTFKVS

Activity change, negative = inhibition, inactive:
CCN(CC)CCNC(=O)c1cc2c(=O)oc3ccc(C)cc3c2s1 -4.73%
O=C(COc1ccc(Cl)cc1Cl)N/N=C/c1ccccn1 16.5%
CSCCC(NC(=O)c1ccco1)C(=O)OCC(=O)Nc1ncc(Cl)c(C)c1Cl (centres undefined) -37.8%
CCCNC(=O)C(CC)n1nc(CC)n2c(cc3oc(C)cc32)c1=O (centres undefined) -2.51%
CN(CC(=O)Nc1cccc(C(F)(F)F)c1)S(=O)(=O)c1cccs1 2.07%
CC(C)CNC(=O)C(=O)Nc1ccc(N(C)C)cc1 2.15%
COc1ccccc1NC(=O)Cn1cnc2ccc(S(=O)(=O)N3CCC(C)CC3)cc2c1=O -23.3%
COc1cccc(N2CCN(C(=O)CCCCCn3c(=O)[nH]c4ccccc4c3=O)CC2)c1 -17.1%
O=S(=O)(NCc1ccco1)c1cnc(Cl)c(Cl)c1 1.63%
CCN(CC)C(=O)CSc1nc2ccsc2c(=O)n1Cc1ccccc1Cl -24.2%
CCOc1ccccc1NC(=O)c1ccc2c(c1)CCN2S(=O)(=O)c1ccc(C)cc1 -25.9%
O=C(COc1ccccc1[N+](=O)[O-])NC1CC1 -4.34%
COCCCNC(=O)Cn1cc(/C=C(\C#N)C(=O)N2CCN(c3ccccc3)CC2)c2ccccc21 -9.82%
O=C(Nc1ccc2nc(SCC(=O)N3CCc4ccccc43)sc2c1)c1ccccc1F 13.1%
Cc1cccc(NC(=O)C2CCCN2S(=O)(=O)c2cccc3nsnc23)c1C (centres undefined) -17.8%
COc1cccc(NC(=O)NCCN2CCCCC2)c1 7.24%
CC(C)(C)OC(=O)NCCCCCNC(=O)c1nc[nH]c1C(=O)NCc1ccccc1 -6.92%
O=S(=O)(c1ccc(Br)cc1)c1nnn2c1nc(N1CCOCC1)c1sccc12 -12.7%
O=C(NCc1ccccc1)c1cc(-c2cccc(Cl)c2)on1 5.03%
COc1ccc(CCN2C(=O)c3oc4cc(C)cc(C)c4c(=O)c3C2c2ccccc2F)cc1OC (centres undefined) 7.46%
CC1(C)N=C(SCc2ccccc2Cl)c2ccccc2N1 162% [at 57.1 µM]
COc1cccc(CNCCSc2nnnn2C)c1OCc1ccccc1Cl -22%
COc1cc(/C=N/NC(=O)c2cc(C)n(-c3ccc(F)cc3)c2C)cc(OC)c1O -35.5%
O=C(C1CCCN(S(=O)(=O)c2cccc3nonc23)C1)N1CCN(c2ccccc2F)CC1 (centres undefined) -31.9%
COc1cc(NC(=O)Cn2nc(-c3ccc(C)c(C)c3)ccc2=O)cc(OC)c1 -3.69%
O=C(c1ccco1)N1CCN=C1SCc1cccc(Cl)c1 -1.87%
O=C(CSCc1cnn(-c2ccccc2)c1-n1cccc1)NCc1ccccc1Br -3.98%
CCN(CC)CCC(c1ccc2c(c1)OCO2)c1c(OC)cc(OC)c2c(-c3ccccc3)cc(=O)oc12 (centres undefined) -33.9%
CCc1c(C)nc2cc(-c3cccs3)[nH]n2c1=O 2.81%
Cc1cc(C)cc(NS(=O)(=O)c2ccc(-c3cc(C)no3)s2)c1 6.38%
CCCCN(CC)CCCNC(=O)Cn1ncc2c([nH]c3ccc(C)cc32)c1=O 2.67% [at 57.1 µM]
Cc1cccc(CCNC(=O)c2ccc3c(c2)nc2n3CCC(C)C2)c1 (centres undefined) 1.78%
COc1ccc(NC(=O)c2cnc(NS(=O)(=O)c3ccccc3)nc2)cc1 1.25%
COc1ccc(CCNC(=O)CCCCn2c(=O)c3ccccc3n(Cc3ccccc3)c2=O)cc1OC 0.11%
COC(=O)CCNc1ccc2c(c1)OCCO2 6.99%
Cc1ccccc1C(=O)Nc1cc(C)c(O)c(-c2nc3ccccc3o2)c1 -18.7%
O=C(Nc1ccc2nc(SCCOc3ccccc3)sc2c1)c1ccco1 -14.9%
O=C(CCS(=O)(=O)c1ccc2c(c1)NC(=O)CO2)Nc1cccc(C(F)(F)F)c1 -2.62%
O=S(=O)(c1ccc(C2CCCCC2)cc1)N1CCN(c2ccc(Cl)c(Cl)c2)CC1 -6.77%
Cc1ccc(/C=N/NC(=O)c2cc3ccccc3cc2O)o1 -28.4%
CC(=O)c1cc(C#N)c(SCC(=O)Nc2nccs2)nc1C -15.2%
CCOC(=O)c1scc(-c2ccccc2)c1S(=O)(=O)Nc1ccccc1F 7.14%
O=C(CCCn1c(=O)c2cccn2c2cccnc21)NCc1ccc(F)cc1 -29.1%
COc1ccccc1CNC(=O)NCc1noc2ccc(C)cc12 -0.276%
CN(C)c1cccc(C(=O)Nc2nc3ccc(S(=O)(=O)NC(C)(C)C)cc3s2)c1 -20.8%
COc1ccc(-c2cn3ccc(C)cc3n2)cc1 -17%
Cc1cc(CO)nn1-c1ccc([N+](=O)[O-])cc1 -1.85%
COc1cc([N+](=O)[O-])ccc1NC(=S)N1CCN(c2ccccn2)CC1 -30%
Cc1cccc(C2=N/C(=C/c3cccs3)C(=O)O2)c1 -24.5%
CCOC(=O)Nc1ccc2c(c1)N(C(=O)CCCl)c1ccccc1[S@]2=O -5.38%
Cc1ccc(OCc2nc(C#N)c(N3CCCC3)o2)cc1 7.75%

Potency, active:
CCOc1ccc(C(=O)Nc2ccc3nc4c(c(Nc5ccccc5OC)c3c2)CCCC4)cc1 17.8 µM
O=S(=O)(O)Oc1c[nH]c2ccccc12 44.7 µM
COc1ccccc1CN1CCN(C(c2ccccc2)c2ccccc2)CC1 79.4 µM
Cc1cc(C=O)c(C)n1-c1ccc(NC2CCCCC2)c([N+](=O)[O-])c1 10 µM
COc1cc(C2C(C(=O)c3ccc(C)o3)=C(O)C(=O)N2Cc2cccnc2)ccc1O (centres undefined) 56.2 µM
Nc1ccccc1SC(C[N+](=O)[O-])c1ccccc1 (centres undefined) 44.7 µM
Oc1ccc2ccccc2c1N=Nc1nccs1 2 µM
S=c1[nH]nc(-c2ccco2)n1/N=C/c1ccc(Br)s1 70.8 µM
Fc1ccc(-c2ccc(CNCc3ccccn3)o2)cc1Cl 31.6 µM
O=C(CN1CCSCC1)N/N=C/c1ccc(F)cc1 50.1 µM
Cc1ccc(NC(=S)Nc2ncccc2C)c(C)c1 44.7 µM
COc1cc2c3c(c1)/C(=C1/SC(=S)NC1=O)C(=O)N3C(C)(C)C=C2C 44.7 µM
Cc1ccc(-n2ncc3c(NCCCn4ccnc4)ncnc32)cc1Cl 44.7 µM

From PubChem BioAssay AID504333 (National Center for Advancing Translational Sciences (NCATS), 2011)
